Laboratory results published in PubChem BioAssay AID2472 (National Center for Advancing Translational Sciences (NCATS), 2010).
Values joined by “and” are separate entries in the source; they are usually repeats but may differ in a detail not shown here. Equal entries are not always repeated. Out of some 290,000 compounds screened, about 2,000 (0.69%) were called active. No stated cut-off is given here; in the data, active means activity change below about -30%; inactive means the rest, inconclusive results apart. The full list was thinned out, with actives kept by preference. More than one record can exist for a structure, and the calls need not agree.

Assay: qHTS Assay for Inhibitors of Fructose-1,6-bisphosphate Aldolase from Giardia Lamblia: Coupling assay counterscreen
Conditions: coupling enzyme system counterscreen, AmpLite Red fluorescence; at 58.2 µM (top of the series)
Outline: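 Activity here indicates interference with the coupling reaction, not aldolase inhibition. Compounds at 57.5 uM final met coupling enzymes for 10 min at RT; substrate and AmpLite Red detection followed, with a 525/598 nm fluorescence read after 20 min.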
On the % scale 0 is the no-effect control and ±100 the full control effect.

Row | SMILES | activity change, negative = inhibition
1 | CCOC(=O)c1ccccc1C(=O)N1CCOCCOCCOCC1 | -0.445% (inactive)
2 | CCCCC/C=C\C/C=C\CCCCCCCCCC(=O)NCC(=O)O | 1.59% (inactive)
3 | CC(C)(C)c1cc(C(=O)N/N=C/c2ccc([N+](=O)[O-])s2)n[nH]1 | 1.27% (inactive)
4 | Cc1ccc(/C=N/NC(=O)CNC(=O)COc2ccccc2)o1 | 0.654% (inactive)
5 | CC(=O)N1CCc2c(sc(NC(=O)CCS(=O)(=O)c3ccccc3)c2C#N)C1 | 1.84% (inactive)
6 | Cc1cc(C)c(C2C3=C(Nc4c2c(C)nn4-c2ccccn2)c2ccccc2C3=O)c(C)c1 (stereo unspecified) | -0.679% (inactive)
7 | Cc1ccc(-c2c3c(=O)n(C)c(=O)n(C)c3cn2-n2cnnc2)cc1 | 1.01% (inactive)
8 | COC(=O)CCCC1=CC2=CC(=O)C(C)(OC(=O)c3cccs3)C(=O)C2=CN1c1cccc(C#N)c1 (stereo unspecified) | -7% (inactive) and -4.26% (inactive)
9 | O=C1C[C@@H](c2ccc3ccccc3c2)N1S(=O)(=O)c1ccccc1[N+](=O)[O-] | 11.1% (inactive)
10 | CCOC(=O)c1ccccc1CN1C(=O)c2ccccc2S1(=O)=O | -1.95% (inactive)
11 | CCCN1[C@H](C(=O)OC)C[C@@]2(O)[C@@H](O)[C@@H](O)[C@@H](O)C[C@@H]12 | -12.1% (inactive)
12 | CCCN1CCN(CCCNC(=O)CN2C(=O)COc3ccccc32)CC1 | -1.3% (inactive)
13 | C[C@H]1Cc2c(-c3ccccc3)nc3c(c2CO1)CN(S(=O)(=O)c1ccc(Cl)c2nonc12)CC3 | 2.12% (inactive)
14 | COc1ccc(CN2CCCC(N3CCc4ccccc4C3)C2)c(O)c1 (stereo unspecified) | 0.955% (inactive)
15 | CCCN1CCC(=O)N(C(CSc2ccc(C)cc2)Cc2ccccc2)CC1 (stereo unspecified) | 2.31% (inactive)
16 | O=C(CN1C(=O)COc2ccccc21)Nc1ccc(F)cc1 | -7.46% (inactive)
17 | CC(C)CCC(C)NC(=O)c1ccc2nccnc2c1 (stereo unspecified) | 2.87% (inactive)
18 | O=[N+]([O-])c1ccc(C=Nc2ccc(Cl)cc2Cl)s1 | -32% (active)
19 | COc1ccc(S(=O)(=O)/N=C2\C=C(NS(=O)(=O)c3ccccc3)C(=O)c3ccccc32)cc1 | -39.6% (active)
20 | Cc1oc2c(c1C(=O)N1CCOCC1)C(=O)c1ccccc1C2=O | -40.8% (active)
21 | NNC(=O)c1oc2nc(-c3ccccc3)cc(-c3ccco3)c2c1N | -5.04% (inactive)
22 | COC(=O)CCCC1=CC2=CC(=O)C(C)(OC(=O)c3cccs3)C(=O)C2=CN1CC(C)C (stereo unspecified) | -16.4% (inactive) and -34.8% (active)

Row | SMILES | activity change, negative = inhibition
23 | COCCN1C=C2C(=O)C(C)(OC(=O)C3CCCC3)C(=O)C=C2C=C1c1ccsc1 (stereo unspecified) | -33.6% (active) and -32.5% (active)
24 | COC(=O)C(C(=O)OC)[C@@H](NC=O)c1ccccc1 | 1.57% (inactive)
25 | COc1cnc(SCc2ccc(Cl)c(Cl)c2)nc1Cl | 1.35% (inactive)
26 | COc1ccc(-c2ccc(C3C4C=CCCC4(C)C(=O)N3Cc3ccccc3)c(F)c2)cc1OC (stereo unspecified) | 2.19% (inactive)
27 | COc1ccc(CC(=O)N/N=C/c2cc([N+](=O)[O-])cc(Br)c2O)cc1 | 8.72% (inactive)
28 | O=C1CN(Cc2ccccc2)S(=O)(=O)c2ccccc21 | 13.2% (inactive)
29 | CC1(c2ccc3ccccc3c2)NC(=O)N(CC(N)=O)C1=O (stereo unspecified) | -1.62% (inactive)
30 | Cc1nn(C)cc1/C=C1\CCC/C(=C\c2cn(C)nc2C)C1=O | -3.28% (inactive)
31 | COCCn1nnnc1C(c1cc2ccc(OC)cc2[nH]c1=O)N1CCc2ccccc2C1 (stereo unspecified) | -47.7% (active)
32 | Cn1cc(-c2nc3cnc(N4CCNCC4)nc3n(CCc3ccccc3)c2=O)c2ccccc21 | -0.191% (inactive)
33 | COc1ccc(Cl)cc1NC(=O)COC(=O)C(CC(C)C)N1C(=O)C2CC=CCC2C1=O (stereo unspecified) | -0.682% (inactive)
34 | CC(C)CC[n+]1ccn(C2=C([O-])c3ccccc3C(=O)/C2=N\S(=O)(=O)c2ccccc2)c1 | -54.9% (active)
35 | Cc1cccc(OC(C)C(=O)N2CCc3ccccc3C2)c1 (stereo unspecified) | 3.66% (inactive)
36 | CNC(=S)NNC(=O)c1oc2nc(-c3ccccc3)cc(-c3ccco3)c2c1N | -33.1% (active)
37 | CCOC(=O)C1=C(c2ccc(OC)cc2)C(=O)c2ccccc2C1=O | -63.5% (active)
38 | CCCCn1c(SCC(=O)NCC2CCCO2)nc2ccc(N3CCOCC3)cc2c1=O (stereo unspecified) | -43.6% (active)
39 | COc1ccccc1OCc1nnc(SCC(N)=O)n1-c1ccccc1 | -0.0181% (inactive)
40 | CCCCC1=CC2=CC(=O)C(C)(OC(=O)CC)C(=O)C2=CN1CCCOC(C)C (stereo unspecified) | -25% (inactive) and -18.1% (inactive)
41 | O=c1[nH]c2ccccc2n2c(-c3ccccc3)nnc12 | -62.8% (active)
42 | Cn1c(-c2ccco2)nc2cc3ccccc3cc21 | -10.1% (inactive)
43 | COc1ccc(S(=O)(=O)N2CCCC(C(=O)NCCCn3ccnc3)C2)cc1OC (stereo unspecified) | -2.16% (inactive)
44 | CC(=O)Nn1cc2c(=O)n(C)c(=O)n(C)c2c1 | -0.0563% (inactive)

Row | SMILES | activity change, negative = inhibition
45 | Cc1coc2c(O)cc3c(c12)OC1(N2CCCCC2)C(=O)NCCCC31 (stereo unspecified) | -43.7% (active)
46 | COc1ccc(CNC(=O)Cc2ccc(-c3ccccc3)cc2)cc1OC | 0.562% (inactive)
47 | CCC(=O)Nc1ccc2nn(-c3ccc(F)cc3)nc2c1 | 0.799% (inactive)
48 | Cc1cccc(C)c1NC(=O)CN1C(=O)C(C)Oc2ccccc21 (stereo unspecified) | 0.123% (inactive)
49 | COc1ccc(CC(=O)NCC(=O)N/N=C/c2cc(Br)ccc2OC)cc1 | -33.8% (active)
50 | Cn1c(=O)c2cn(-c3cccc4ccccc34)cc2n(C)c1=O | -34.2% (active)
51 | COc1ccc(C2CC(O)(c3ccccc3)Oc3cc(C)cc(C)c32)cc1 (stereo unspecified) | -4.71% (inactive)
52 | Cc1ccc(OCc2nc3ccccc3n2C)cc1 | -0.274% (inactive)
53 | COCCCNc1nc2ccccc2nc1NS(=O)(=O)c1ccc(F)cc1 | 3.51% (inactive)
54 | O=S(=O)(Nc1cccc(Oc2ccc(Cl)cc2)n1)c1ccc(F)cc1 | 3.65% (inactive)
55 | COc1cc(OC)c2c(c1C(CCN1CCCCC1)c1ccc(N(C)C)cc1)OC(=O)CC2c1ccc(N(C)C)cc1 (stereo unspecified) | 0.0898% (inactive)
56 | COC(=O)c1cc2c(ccn2C)n1C | -5.9% (inactive)
57 | CN(Cc1ccc(F)cc1Cl)S(=O)(=O)c1cccs1 | -12.4% (inactive)
58 | Nc1ccc2nc3c(=O)[nH]c(=S)[nH]c3nc2c1 | -35.7% (active)
59 | CCOC(=O)CCc1c(C)c(C#N)c2[nH]c3ccccc3n2c1=O | -41.6% (active)
60 | CCOCCCNC(=O)c1cn(CC(C)C)c(=O)c2c1c1ccccc1n2C | 1.3% (inactive)
61 | CCOC(=O)c1ccccc1NC(=O)COC(=O)CCC(=O)N1CCOCC1 | 1.14% (inactive)
62 | Cc1ccc(C(=O)Nc2cccc3ncccc23)cc1[N+](=O)[O-] | 0.485% (inactive)
63 | Cc1cc2nc3c(=O)n(Cc4ccccc4)c(=O)[nH]c3nc2cc1N | -26.3% (inactive)
64 | C=CC1=C2C=C(C3CC3)N(C(CO)CO)C=C2C(=O)C(C)(OC(=O)c2ccco2)C1=O (stereo unspecified) | -18.7% (inactive)
65 | CCC1Sc2ccc(S(=O)(=O)CCC(=O)NCc3cccs3)cc2NC1=O (stereo unspecified) | -3.89% (inactive)
66 | CN(C)/C=C1/C(=O)Nc2ccccc21 | 2.47% (inactive)

Row | SMILES | activity change, negative = inhibition
67 | COc1ccc(CC(=O)Nc2c(C(N)=O)oc3ccccc23)cc1 | 2.14% (inactive)
68 | COC(=O)CCCC1=CC2=CC(=O)C(C)(OC(=O)c3cccs3)C(=O)C2=CN1c1ccc(CO)cc1 (stereo unspecified) | 1.62% (inactive)
69 | Cn1cccc1/C=N/NC(=O)CNc1cccc2ccccc12 | -1.22% (inactive)
70 | CCN(CC)CCn1c(N)c(S(=O)(=O)c2ccccc2)c2nc3ccccc3nc21 | 2.05% (inactive)
71 | CCOC(=O)c1c(C)[nH]c(C)c1S(=O)(=O)N(C)CC(=O)Nc1ccccc1C | 0.829% (inactive)
72 | CCCCn1c(SCC(=O)N2CCOCC2)nc2c1c(=O)n(C)c(=O)n2C | -0.5% (inactive)
73 | Cc1cc(C)cc(NC(=O)N2CCCCCCC2)c1 | 1.15% (inactive)
74 | Cc1cc(C)c(/C=C2\C(=O)Nc3ccccc32)[nH]1 | -3.49% (inactive)
75 | C/C(=N\NC(=O)CNc1cccc2ccccc12)c1ccc(Br)s1 | -0.7% (inactive)
76 | Cc1cc(C)c([N+](=O)[O-])cc1-c1ccc(/C=N/NC(=O)c2nonc2N)o1 | 2.52% (inactive)
77 | COc1cccc(CN(C)C(=O)CC23CC4CC(CC(C4)C2)C3)c1OC | -1.24% (inactive)
78 | CC(C)(C)OC(=O)NCCCC1=CC2=CC(=O)C(C)(OC(=O)c3ccco3)C(=O)C2=CO1 (stereo unspecified) | -0.316% (inactive)
79 | Cc1ccc(/C=N/NC(=O)COc2ccccc2-c2ccccc2)cc1 | 0.851% (inactive)
80 | CC(C)(C)c1ccc(C(=O)NCCn2c(N)c(C#N)c3nc4ccccc4nc32)cc1 | -0.974% (inactive)
81 | COc1c(O)ccc2c1CN1CCc3cc4c(cc3C1C2)OCO4 (stereo unspecified) | -31.7% (active)
82 | COc1ccc(/C=N/Nc2nc3ccccc3c(=O)[nH]2)cc1 | 0.889% (inactive)
83 | O=C(O)CCC(=O)NCc1ccc(C(=O)O)cc1 | 3.84% (inactive)
84 | Cc1cccc(/C=N/NC(=O)CNc2cccc3ccccc23)n1 | -46.7% (active)
85 | O=S(=O)(Nc1ccc2cn[nH]c2c1)c1ccccc1 | -8.07% (inactive)
86 | COc1cccc(C(=O)CC(=O)C(=O)Nc2ccc([N+](=O)[O-])cc2C)c1 | -0.191% (inactive)
